The list is not random: actives were taken first. Their share in the collection is about 15%.
HCMV inh: qHTS Assay for inhibitors of the human cytomegalovirus (HCMV); HFF cells, HCMV-luciferase reporter, 72 h; hits give low values; activity change, negative = inhibition, % at 57.5 µM; 410,000 compounds, 4.5% hits; AID 1259415, 2018; in the data active = activity change below about -60%; inconclusive = no clear call, values can overlap the other calls; inactive = above about -39%
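After 16 h attachment at 37C, HFF cells received test compound and HCMV-luciferase (1 PFU/cell); reporter luminescence read 72 h later, data normalized against buffer-only and known inhibitor Salinomycin.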
Sm TGR inh: qHTS Assay for the Inhibitors of Schistosoma Mansoni Peroxiredoxins | Schistosoma mansoni thioredoxin glutathione reductase (TGR), Q962Y6 | purified TGR, DTNB reduction, TNB absorbance 405 nm | Potency, µM (series often up to 114 µM), hits mostly inhibitors | 360,000 compounds, 3% hits | AID 485364, 2010; note: nearly all actives have a fitted effect of over 60% in size
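First, TGR (20 nM dispensed) and NADPH were mixed with compound. Second, a 15 min room-temperature incubation followed. Third, further NADPH and then DTNB were added to start the reaction. Finally, TNB absorbance was monitored kinetically.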
Pf growth 48h: Primary qHTS for delayed death inhibitors of the malarial parasite plastid, 48 hour incubation; P. falciparum luciferase growth in erythrocytes, 48 h; 310,000 compounds, 5.9% hits; AID 504832, 2011; Potency, µM (highest dose often 28.7 µM), actives largely listed as inhibitors
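First compound was added to culture medium, then infected red cells at 0.1% parasitemia and 2% hematocrit (final). After incubation at 37 C under 5% CO2, luciferase detection reagent was dispensed and light output recorded.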
HCV inh: qHTS Assay for Inhibitors of Hepatitis C Virus (HCV). Huh7.5.1 HCVcc-Cre infection, luciferase reporter, 44 h. Potency, µM (highest dose often 41.8 µM), actives largely listed as inhibitors. 340,000 compounds, 3.4% hits. AID 651820, 2012
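HCVcc-Cre virus at an moi near 0.5 was added right after compound to cells cultured 4 h from seeding (1,000 cells/well). Luciferase activity was determined 44 h later, 15 min after substrate addition at RT.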
SARS PLpro yeast: qHTS of Yeast-based Assay for SARS-CoV PLP | S. cerevisiae expressing SARS-CoV PLpro, growth rescue | Potency, µM (titrated, usually from 32.9 µM), most hits filed as activators | 330,000 compounds, 0.19% hits | AID 485353, 2010; calls by dose curve; note: nearly all actives have a fitted effect of over 55% in size
Pf growth 96h: Primary qHTS for delayed death inhibitors of the malarial parasite plastid, 96 hour incubation. 320,000 compounds, 6.9% hits. P. falciparum luciferase reporter growth, 96 h. Potency, µM (doses to about 28.7 µM), usual class: inhibitors
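Parasite growth measured via integrated firefly luciferase reporter in P. falciparum. Infected erythrocytes at 2% hematocrit, 0.05% parasitemia final were treated 96 hours at 37 C under 5% CO2, and luminescence was read.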
Large screens that a line does not name were inactive. Unless noted, calls come from the whole dose curve; as a rule, active = well fitted curve in the direction sought with a large enough effect; inconclusive = small, poorly fitted or top-dose-only effect, or another doubt; inactive = no such curve, though single readings can be large; an effect the other way counts as inactive or inconclusive.

CCOC(=O)c1ccccc1-n1c(C)cc(C2N=C(N)Nc3nc4ccccc4n32)c1C (centres undefined)	HCMV inh inconclusive, Pf growth 96h 1.7µM (no result: Pf growth 48h)
CCN(CC)CCOC(=O)c1ccc(N/C=C(/C#N)c2nc(-c3ccc4c(c3)OCO4)cs2)cc1	Pf growth 48h 1.04µM, HCV inh 10µM, Pf growth 96h 1.31µM
c1coc(Cn2c(SCc3nc4ccccc4[nH]3)nnc2-c2cnccn2)c1	Sm TGR inh inconclusive, Pf growth 96h inconclusive
CC(NC(=O)C(=O)N/N=C\c1cccc([N+](=O)[O-])c1)c1ccccc1 (centres undefined)	Pf growth 96h inconclusive
CC(CC(=O)OCC(=O)Nc1ccc2[nH]c(=O)[nH]c2c1)c1ccccc1 (centres undefined)	none
CC1CCN(Cc2c(C(=O)N/N=C/c3cc(Cl)ccc3O)nnn2-c2nonc2N)CC1	HCMV inh -100.0, Pf growth 48h inconclusive, HCV inh 10µM, SARS PLpro yeast inconclusive
N#Cc1ccccc1Cn1cc(/C=N/Nc2ccc([N+](=O)[O-])cn2)c2ccccc21	Pf growth 48h inconclusive, HCV inh 2.5µM, Pf growth 96h 5.2µM
NC(=O)CSc1nnc(-c2ccccn2)n1Cc1ccco1	none
O=C1CC(c2ccsc2)c2cc3c(cc2N1)OCCO3 (centres undefined)	Pf growth 48h inconclusive, HCV inh inconclusive, Pf growth 96h 12µM
C=CCc1ccc(OCCCNC2CCCC2)c(OC)c1	HCV inh inconclusive (no result: Sm TGR inh, Pf growth 48h, SARS PLpro yeast, Pf growth 96h)
Cc1ccc(C(=O)c2cn(Cc3c(F)cccc3Cl)c3nc(C)ccc3c2=O)cc1	none (no result: Pf growth 48h, HCV inh, SARS PLpro yeast, Pf growth 96h)
COC(=O)[C@]1(C)N[C@H](CN(C)S(=O)(=O)c2ccc(C(F)(F)F)cc2)[C@@H]2C(=O)N(C)C(=O)[C@@H]21	none (no result: Sm TGR inh, Pf growth 48h, Pf growth 96h)
CCOC(=O)c1csc(-c2csc(CCNC(=O)c3ccccc3)n2)n1	none (no result: Sm TGR inh, Pf growth 48h, HCV inh, SARS PLpro yeast, Pf growth 96h)
Cc1c(Br)c([N+](=O)[O-])nn1CC(=O)Nc1c(C)n(C)n(-c2ccccc2)c1=O	HCMV inh -102, Pf growth 96h 2.9µM
CCOC(=O)N1C(=O)C[C@H](C(=O)N2CCOCC2)[C@H]1c1ccc(OC)cc1	none (no result: Sm TGR inh, Pf growth 48h, HCV inh, SARS PLpro yeast, Pf growth 96h)
Cn1c(-c2ccccc2[N+](=O)[O-])[n+](C)c2ccccc21	Pf growth 48h 10µM, Pf growth 96h 4.1µM
FC(F)(F)c1cccc(Nc2cc(-c3ccccc3)nc3ncnn23)c1	HCMV inh inconclusive
COc1cc(C)nc(-c2csc(C)n2)n1	HCMV inh -86, Pf growth 48h inconclusive, Pf growth 96h inconclusive
Cc1cc(C)c2c(=O)c3c(oc2c1)C(=O)N(CCCOC(C)C)C3c1ccccc1F (centres undefined)	none (no result: Pf growth 48h, HCV inh, SARS PLpro yeast, Pf growth 96h)
O=C(COc1ccccc1)Nc1nnc(S(=O)(=O)N2CCCCCC2)s1	HCV inh inconclusive
CCN1CCCC1CN(Cc1cc2cc(C)cc(C)c2[nH]c1=O)C(=O)Nc1ccccc1OC (centres undefined)	Sm TGR inh inconclusive, Pf growth 48h 9.3µM
COc1cc(NC(=O)c2cccs2)c(C(=O)OCC(=O)c2cc(C)n(-c3ccccc3)c2C)cc1OC	Pf growth 48h inconclusive, Pf growth 96h inconclusive
Cc1noc(C)c1-c1ccc(C(=O)Nc2cccc(C(F)(F)F)c2)c2occc12	none (no result: Sm TGR inh, Pf growth 48h, HCV inh, SARS PLpro yeast, Pf growth 96h)
O=C(c1cccs1)N1CCC(c2nc3c(nnn3Cc3cccc(Cl)c3)c(=O)[nH]2)CC1	Pf growth 48h 4.65µM
Cc1ccc(NC(=O)NC2CCCCCCC2)cc1C	HCMV inh -84, Pf growth 96h inconclusive
COc1ccc(Cn2nnnc2CN2CCc3ccccc3C2)cc1	HCV inh inconclusive, Pf growth 96h 13.1µM (no result: Pf growth 48h)
O=C(c1ccc2c(=O)n(Cc3ccc(Cl)cc3)c(=S)[nH]c2c1)N1CCOCC1	HCMV inh -65, SARS PLpro yeast inconclusive
O=C(Nc1nc2cc(Cl)ccc2s1)C1CCCN(S(=O)(=O)c2cccc3cccnc23)C1 (centres undefined)	HCV inh 11µM, Pf growth 96h 12µM (no result: HCMV inh, Pf growth 48h)
Cc1cccc(-n2ncc3c2CCCC3NC(=O)C2=CC(=O)CC(C)(C)O2)c1C (centres undefined)	HCMV inh -68, HCV inh 7.1µM
Cc1nnc(SCCOc2ccccc2)s1	none
CCCOc1ccc(NC(=O)CC2C(=O)N(c3ccc(C)cc3)C(=O)N2CCc2ccncc2)cc1 (centres undefined)	none (no result: Pf growth 48h, HCV inh, SARS PLpro yeast, Pf growth 96h)
CC12CC[C@H]3[C@@H](CCC4(O)C[C@H](O)CCC34/C=N/NC(=O)c3ccccc3[N+](=O)[O-])C1(O)CCC2C1=CC(=O)OC1 (some centres undefined)	HCMV inh -78
O=c1c(NCc2ccccc2Cl)nccn1-c1ccccc1	none (no result: Pf growth 48h, HCV inh, SARS PLpro yeast, Pf growth 96h)
COc1ccccc1/C=C/C(=O)OCC(=O)NC1CCCCCCC1	none (no result: Sm TGR inh, Pf growth 48h, Pf growth 96h)
C[C@@H]1CNC(=O)c2c(C(=O)Nc3cccc(Cl)c3)ncn21	none (no result: Sm TGR inh, Pf growth 48h, HCV inh, SARS PLpro yeast, Pf growth 96h)
Cc1cc(NC(=O)c2ccc(Cl)cc2)cc(C)c1OCC(=O)N1CCOCC1	none (no result: HCV inh)
Cc1cc(NC(=O)c2cc3cccc([N+](=O)[O-])c3[nH]2)ccc1F	HCMV inh inconclusive, Pf growth 48h inconclusive, HCV inh 11.2µM, Pf growth 96h inconclusive
OC(CNC1CCCc2ccccc21)COc1c(Cl)cccc1Cl (centres undefined)	Pf growth 48h 1.85µM, HCV inh inconclusive, Pf growth 96h 3.29µM
Cc1ccc(NC(=O)CNC2CCCCC2)cc1Cl	Pf growth 48h inconclusive, Pf growth 96h 0.74µM
CCn1cc(CN2CCc3c([nH]c4ccccc34)C2c2cccc(OC)c2OC)c(C)n1 (centres undefined)	Pf growth 48h 12µM
COc1ccc(CC2C(=O)NC(C)C(=O)N(C)C3C(=O)N(C)C(Cc4ccc(O)c(c4)Oc4ccc(cc4)C3O)C(=O)NC(C)C(=O)NC(C)C(=O)N2C)cc1 (centres undefined)	HCMV inh -98, HCV inh inconclusive (no result: Sm TGR inh, Pf growth 48h, SARS PLpro yeast, Pf growth 96h)
O=C(Cc1cccs1)N1CCCC(c2nc3c(nnn3Cc3cccc(Cl)c3)c(=O)[nH]2)C1 (centres undefined)	Pf growth 48h 8.28µM, SARS PLpro yeast inconclusive
Cc1ccccc1Cn1c(SCc2ccc(C(=O)NC3CCCCC3)cc2)nc2ccncc21	none (no result: Pf growth 48h, HCV inh, SARS PLpro yeast, Pf growth 96h)
COc1cccc(NCc2cccn2-c2nnc(N3CCC(C)CC3)s2)c1	none (no result: Pf growth 48h, HCV inh, SARS PLpro yeast, Pf growth 96h)
CCc1ccc(C2N=C(N)Nc3nc4ccccc4n32)cc1 (centres undefined)	HCMV inh -67 (no result: Pf growth 48h, HCV inh, SARS PLpro yeast, Pf growth 96h)
CC1CCCN(c2cccc3c2S(=O)(=O)N([C@H](C)c2ccccc2)C[C@@H](COCc2ccccc2)O3)C1 (some centres undefined)	HCMV inh -82 (no result: Sm TGR inh, Pf growth 48h, HCV inh, SARS PLpro yeast, Pf growth 96h)
CCCC1COC(Cn2cncn2)(c2ccc(Cl)cc2Cl)O1 (centres undefined)	Pf growth 48h 12µM
Nc1nc2c(Cl)cc(Cl)cc2s1	none
O=C(/C=C/c1ccccc1)NC(=S)Nc1ccc(N2CCOCC2)c(Cl)c1	none
Cc1cccc(CC2CC(=O)N(c3ncccn3)C2=O)c1 (centres undefined)	none
CCn1c(SCC(=O)Nc2cccc(OC)c2)nc2c(c1=O)SCC2	Pf growth 96h inconclusive
